Data on 40 compounds can be found in PubChem BioAssay (NCATS).

Results filed as inconclusive are left out. Unmarked numbers belong to inactive results. Calls of active or inactive are those of the source. Calls come from the whole dose curve; as a rule, active = well fitted inhibition curve with a large enough effect; inconclusive = small, poorly fitted or top-dose-only effect; inactive = flat fitted curve, though single readings scatter.
% is set by controls: 0 for no effect and ±100 for the full control effect; potency is the fitted concentration of half-maximal effect.

In the experiment the target is Dual specificity protein kinase CLK4 (Homo sapiens) (UniProt Q9HAZ1). Put plainly: qHTS Assay for Inhibitors of CDC-like Kinase 4 (ADP-Glo Assay) (AID 1771). Note: nearly all actives have a fitted effect of over 70% in size. To be noted: recombinant CLK4, ADP-Glo luminescence; series mostly up to 80 µM; activity change, negative = inhibition: at the top concentration. As for the experimental part: NIH Molecular Libraries Probe Production Centers Network [MLPCN] NIH Chemical Genomics Center [NCGC] MLPCN Grant: 1R03MH084827-01 Assay Submitter (PI): Tom Misteli NCGC Assay Overview: Clk4 (Invitrogen, cat# PV3839) was assayed using ATP and the RS repeat peptide (AnaSpec cat # 61722) as substrates. In the assay, the ADP levels were detected using Promega ADP-Glo technology wherein the remaining ATP from the kinase reaction is first depleted with an ATPase reagent followed by a reagent that contains and enzyme which converts the ADP produced to ATP as well as Ultra-Glo luciferase and D-luciferin which generates a bioluminescence signal from the ATP. The positive control for the assay was TG003 (Sigma-Aldrich, cat# 300801-52-9) which has been described as an inhibitor of Clk 4[1].
Sequence of Dual specificity protein kinase CLK4 (Homo sapiens) (Q9HAZ1 whole entry, looked up): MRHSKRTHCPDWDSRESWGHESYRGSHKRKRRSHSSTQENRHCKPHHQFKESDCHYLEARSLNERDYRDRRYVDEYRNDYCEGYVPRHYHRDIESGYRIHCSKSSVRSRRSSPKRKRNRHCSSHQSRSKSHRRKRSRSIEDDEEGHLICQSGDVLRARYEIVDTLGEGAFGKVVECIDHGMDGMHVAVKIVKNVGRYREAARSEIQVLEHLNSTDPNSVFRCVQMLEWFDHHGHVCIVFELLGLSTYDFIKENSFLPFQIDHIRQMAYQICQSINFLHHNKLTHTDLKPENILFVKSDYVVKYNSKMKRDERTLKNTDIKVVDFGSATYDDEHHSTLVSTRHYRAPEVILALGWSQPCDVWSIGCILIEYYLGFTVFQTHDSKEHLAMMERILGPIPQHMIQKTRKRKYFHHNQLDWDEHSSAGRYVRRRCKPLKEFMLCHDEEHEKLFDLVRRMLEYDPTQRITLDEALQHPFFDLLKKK
NCGC Assay Protocol Summary: Two uL/well of substrate-buffer solution (100 uM RS peptide, 1 uM ATP, 1x ADP-Glo Buffer A, 2 mM MgCl2, 0.5 mM EGTA, 2.5 mM DTT, 0.01% Triton X-100, final concentrations) was dispensed into 1536-well plates (Greiner, solid white, medium binding assay plates) with the Aurora Discovery BioRAPTR Flying Reagent Dispenser (FRD; Beckton-Dickenson). Twenty-three nanoliter of compound and control solutions were transferred to the assay plate using a Kalypsys pin-tool followed by 0.5 uL/well Clk4-buffer solution (25 nM Clk4, 1x ADP-Glo Buffer A, 2 mM MgCl2, 0.5 mM EGTA, 2.5 mM DTT, 0.01% Triton X-100 final concentration) dispensing for a total kinase reaction volume of 2.5 uL/ well. After 1 hr of room-temperature incubation, 2.5 uL ADP-Glo reagent was added and incubated at room temperature for 45 min to stop the kinetic reaction and degrade residual ATP. The ADP product was then converted to ATP by adding 5 uL per well of ADP-Glo Reagent II to yield a total assay volume of 10 uL/ well. Luminescence was detected after 30 min room temperature incubation with the Perkin Elmer Viewlux.
For orientation: qHTS replaces the single test concentration by a dilution series.
For the compound `Cc1ccccc1-c1cncnc1N1CCN(C)CC1`, the “activity change, negative = inhibition” value is -20.7%.

Take `CCNc1ncc2nc(-c3ccc(Cl)cc3)c(=O)n(Cc3cccc(OC)c3)c2n1`: the “activity change, negative = inhibition” value is -3.41%.

`COc1ccc(Oc2ncc3nc(-c4cn(C)c5ccccc45)c(=O)n(C)c3n2)cc1`: the “activity change, negative = inhibition” value was 0.598%.

With `COCCn1c(=O)c(-c2cccc(C#N)c2)nc2cnc(N3CCN(C)CC3)nc21`, the “activity change, negative = inhibition” value was -5.59%.

On to `c1cn(-c2cc(-c3ccc4c(c3)OCO4)ncn2)cn1`, for which the Potency was 2.82 µM (active).

On to `COc1ncc2nc(-c3cn(C)c4ccccc34)c(=O)n(CCC#N)c2n1`, for which the “activity change, negative = inhibition” value is 0.616%.

`COc1ccccc1-c1ccc2ncnc(NCCNC(C)=O)c2c1`: the Potency is 15.8 µM (active).

Turning to `COc1ccc(-c2nc3cnc(OC)nc3n(C[C@H]3CCCO3)c2=O)cc1`, the “activity change, negative = inhibition” value was -3.8%.

Consider `CN1CCN(c2ncncc2-c2ccoc2)CC1`, for which the “activity change, negative = inhibition” value is -8.68%.

`CN(C)c1ncc2nc(-c3ccc(Cl)cc3)c(=O)n(Cc3cccs3)c2n1`: the “activity change, negative = inhibition” value is -0.759%.

As for `COc1ccccc1CCn1c(=O)c(-c2cn(C)c3ccccc23)nc2cncnc21`, the “activity change, negative = inhibition” value is -6.55%.

`CN1CCN(c2ncc3nc(-c4ccccc4)c(=O)n(C4CC4)c3n2)CC1`: the “activity change, negative = inhibition” value was -10.5%.

With `COc1cccc(-c2cc(NCc3cccnc3)ncn2)c1`, the Potency was 14.1 µM (active).

Turning to `COc1ccccc1CNc1cc(-c2ccccc2C(F)(F)F)ncn1`, the “activity change, negative = inhibition” value is -0.283%.

For `CN(C)Cc1ccccc1-c1nccc(N(C)Cc2ccco2)n1`, the “activity change, negative = inhibition” value is 5.24%.

`c1cncc(-c2ccc3ncnc(NC4CCNCC4)c3c2)c1`: the Potency was 15.8 µM (active).

Regarding `Cc1cnc(CNc2ccnc(-c3cccnc3)n2)cn1`, the Potency was 15.8 µM (active).

In the case of `Clc1ccccc1-c1nccc(NCc2ccccc2)n1`, the “activity change, negative = inhibition” value is -23.2%.

Take `CN1CCN(c2ncc3nc(-c4ccc(Cl)cc4)c(=O)n(C)c3n2)CC1`: the “activity change, negative = inhibition” value was -1.59%.

For `COc1ccc(-c2nc3cnc(N(C)C)nc3n(C[C@H]3CCCO3)c2=O)cc1`, the “activity change, negative = inhibition” value was -9.43%.

Regarding `COCCn1c(=O)c(-c2cc(F)cc(F)c2)nc2cnc(N(C)C)nc21`, the “activity change, negative = inhibition” value is -2.15%.

In the case of `Cn1cc(-c2nc3cnc(OCc4ccccc4)nc3n(CCC#N)c2=O)c2ccccc21`, the “activity change, negative = inhibition” value was 12.1%.

Turning to `Cc1noc(C)c1-c1nccc(N2CCN(C)CC2)n1`, the “activity change, negative = inhibition” value was -8.6%.

As to `c1ccc(Nc2ncnc3ccc(-c4ccoc4)cc23)cc1`, the Potency was 0.631 µM (active).

As to `COc1cccc(Nc2ncc3nc(-c4cc(F)cc(F)c4)c(=O)n(C[C@H]4CCCO4)c3n2)c1`, the “activity change, negative = inhibition” value is -7.8%.

On to `Cn1c(=O)c(-c2ccccc2)nc2cnc(Nc3ccccc3)nc21`, for which the “activity change, negative = inhibition” value is -7.92%.

For `COc1ccccc1CCn1c(=O)c(-c2ccc(F)c(F)c2)nc2cncnc21`, the “activity change, negative = inhibition” value was -0.283%.

On to `c1ccc(CNc2nc(-c3ccc4c(c3)OCO4)nc3ccccc23)cc1`, for which the “activity change, negative = inhibition” value was -21.6%.

Consider `COc1ccccc1CNc1ncnc2ccc(-c3ccoc3)cc12`, for which the Potency is 0.316 µM (active).

Take `CNc1ncnc2ccc(-c3cccc(OC)c3)cc12`: the Potency is 0.501 µM (active).

`Cc1noc(C)c1-c1nc(Nc2ccc(F)cc2)c2ccccc2n1`: the “activity change, negative = inhibition” value is -7.28%.

Regarding `CN1CCN(c2ncc3nc(CCc4ccccc4)c(=O)n(C)c3n2)CC1`, the “activity change, negative = inhibition” value was -5.26%.

In the case of `Cn1cc(-c2nc3cnc(Oc4cccc(Cl)c4)nc3n(C3CC3)c2=O)c2ccccc21`, the “activity change, negative = inhibition” value was -2.3%.

`COc1ccccc1-c1ccc2ncnc(NCc3cnc(C)cn3)c2c1`: the Potency is 17.8 µM (active).

As to `CCNc1ncc2nc(-c3ccccc3)c(=O)n(C)c2n1`, the “activity change, negative = inhibition” value was -9.72%.

In the case of `COc1ccc(-n2c(=O)c(-c3ccc(Cl)cc3)nc3cnc(N(C)C)nc32)cc1`, the “activity change, negative = inhibition” value was -0.377%.

For the compound `CNc1nc(-c2cccc(NS(C)(=O)=O)c2)nc2ccccc12`, the Potency was 22.4 µM (active).

Turning to `CS(=O)(=O)Nc1cccc(-c2cncnc2NCc2cccnc2)c1`, the “activity change, negative = inhibition” value was -19.9%.

Take `FC(F)(F)c1ccccc1-c1nc(NC2CC2)c2ccccc2n1`: the Potency is 14.1 µM (active).

Turning to `CN1CCN(c2ncnc3ccc(-c4cccnc4)cc23)CC1`, the Potency is 14.1 µM (active).
